Source: PubChem BioAssay (several laboratories)
ADAM17 inh: inhibitors of human ADAM17. P78536. recombinant ADAM17, EDANS/DABCYL FRET peptide cleavage. 370,000 compounds, 0.83% hits. inhibition, % at 6.95 µM;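 active = inhibition above the mean of compounds lying between control limits plus 3 SD, set per campaign, cut at about 8.5% in these data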;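 note: 0% = DMSO-only wells as the low control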
Target sequence (P78536 215-824 limits assumed): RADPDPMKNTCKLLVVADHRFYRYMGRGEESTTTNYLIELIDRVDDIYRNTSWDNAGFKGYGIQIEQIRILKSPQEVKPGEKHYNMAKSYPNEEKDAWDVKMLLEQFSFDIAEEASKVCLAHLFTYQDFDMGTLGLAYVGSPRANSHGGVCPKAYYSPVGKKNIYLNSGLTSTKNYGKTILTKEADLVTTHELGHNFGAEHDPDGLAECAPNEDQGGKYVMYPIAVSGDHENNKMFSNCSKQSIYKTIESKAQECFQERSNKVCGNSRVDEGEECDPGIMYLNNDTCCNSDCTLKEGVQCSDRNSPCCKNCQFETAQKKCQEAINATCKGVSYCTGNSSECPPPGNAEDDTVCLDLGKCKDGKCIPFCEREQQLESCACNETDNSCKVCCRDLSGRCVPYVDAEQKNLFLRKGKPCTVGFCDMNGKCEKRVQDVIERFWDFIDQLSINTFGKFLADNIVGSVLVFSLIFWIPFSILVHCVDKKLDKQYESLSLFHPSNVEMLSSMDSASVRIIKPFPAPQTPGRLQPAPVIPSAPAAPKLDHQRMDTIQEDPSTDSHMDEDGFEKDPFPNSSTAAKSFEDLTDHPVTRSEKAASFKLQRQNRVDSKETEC
KLK7 zymogen act: activators of human kallikrein-7 zymogen. P49862. purified proKLK7, EDANS-DABCYL substrate fluorescence; 100% is mature enzyme control, 0% vehicle. activation, % at 7 µM. 370,000 compounds, 0.9% hits. AID 652039;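 active = activation above the mean of all tested compounds plus 3 SD, computed per campaign excluding outliers beyond control limits, cut at about 13% in these data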
CendR NRP1 mod: NRP-1/CendR interaction modulation. O14786. FAM-RPARPAR peptide binding to NRP-1, fluorescence polarization. inhibition, % at 25 µM. 360,000 compounds, 0.85% hits. AID 602438;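 active = inhibition or corrected inhibition above about 18%, plus a signal ratio from 0.5 to 1.5, limit read from the data, passing the limit was not always enough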
ADAM10 inh: inhibits human ADAM10; recombinant ADAM10, EDANS/DABCYL FRET peptide cleavage, 3 h; O14672; 370,000 compounds, 0.62% hits; inhibition, % at 7 µM; AID 720582;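 active = inhibition above a per-campaign cutoff equal to the mean of compounds falling between control-based bounds plus 3 SD, cut at about 20% in these data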;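 note: 0% = DMSO wells while the 100% control is not disclosed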
HGIII-sPLA2 inh: Blocks human group III sPLA2 activity; Q9NZ20; QFRET BODIPY PC-A2 liposome hydrolysis, fluorescence; inhibition, % at 12.2 µM; 370,000 compounds, 0.56% hits; AID 743126;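 active = inhibition above mean plus 3 SD of compounds lying within the high and low control bounds, cut at about 19% in these data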;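 note: 0% = median of test compound wells and 100% = no enzyme DMSO wells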
sPLA2 confirm: human GIII-sPLA2 inhibition, confirmation. shares compounds with HGIII-sPLA2 inh. inhibition, % at 12.2 µM. 2,000 compounds, 34% hits. recombinant hGIII-sPLA2, BODIPY PC-A2 QFRET fluorescence;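 active = mean inhibition across triplicates above the hit cutoff set in the earlier primary screen, cut at about 19% in these data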;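 note: 0% = enzyme with DMSO and 100% = DMSO wells lacking enzyme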
535nm interf: counter-screen for HGIII-sPLA2 inhibitors: 535nm fluorescence interference; shares compounds with HGIII-sPLA2 inh; BODIPY FL product fluorescence interference, QFRET; inhibition, % at 12.2 µM; 2,000 compounds, 8.5% hits;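 active = average inhibition above the solvent-only control mean plus 3 SD, cut at about 6% in these data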;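 note: 0% = DMSO with substrate plus product and 100% = DMSO with substrate alone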
535nm interf DR: interferes with 535nm fluorescence in dose response counter-screen; shares compounds with HGIII-sPLA2 inh; BODIPY FL product fluorescence interference, cell-free; IC50, µM; 240 tested, under 10 active;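 active = IC50 at or below 10 µM; inactive = IC50 above 10 µM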
Numbers without * were called inactive; · = no result shown. The list is not random: actives were taken first. Their share in the collection is about 3.4%.

SMILES | ADAM17 inh | KLK7 zymogen act | CendR NRP1 mod | ADAM10 inh | HGIII-sPLA2 inh | sPLA2 confirm | 535nm interf | others
CCOC(=O)C(=O)NNc1ccc(C)cc1 | -5 | 0 | -3 | 6 | 21* | 2 | 1
CCOC(=O)/C(=N\Nc1cccc(Cl)c1)Sc1nnc(-c2ccc(OC)cc2)n1C | -3 | 0 | 8 | -2 | 22* | 17 | -5
O[C@H](COc1ccccc1)CN1CCC(C(O)(c2ccccc2)c2ccccc2)CC1 | 5 | 0 | · | 2 | -17 | · | ·
Cc1ccc(-n2c(SCC(=O)Nc3ccc(S(=O)(=O)Nc4cc(C)nc(C)n4)cc3)nnc2-c2cccs2)cc1 | -2 | 0 | · | -1 | -39 | · | ·
COc1ccc(C2C(C(=O)N3CCCCC3C)CC(=O)N2c2ccc(OC)cc2)cc1 (centres undefined) | 0 | 0 | · | -12 | 6 | · | ·
O=C(NNC(=S)NC(=O)c1ccccc1[N+](=O)[O-])c1ccccc1 | -4 | 0 | -3 | 3 | 19* | 24* | -3
Fc1ccc2nc(-c3ccc(CN4CCC5(CC4)CNc4ccccc45)cc3)c(-c3ccccc3)nc2c1 | -10 | 1 | · | -51 | 20* | 17 | -8
CCCCn1nnc(NC(=S)NC(=O)c2cccs2)n1 | 1 | 0 | -1 | 3 | 23* | 11 | -5
CCOC(=O)N1CCN(C(=O)C[C@H]2C[C@@]3(C(=O)OC)C(=C[C@H](C(C)C)O[C@@H]3C3CC3)N(Cc3ccco3)C2=O)CC1 | 3 | 0 | · | 7 | -4 | · | ·
Cc1ccc(C)c(N2CN(Cc3cccnc3)CNC2=S)c1 | -1 | 1 | -6 | 2 | 20* | 3 | -1
CCOC(=O)Cn1c(=O)c2c(nc(N3CCCCC3)n2C)n(C)c1=O | 7 | 0 | -2 | 0 | 20* | -3 | -6
COc1ccc(C(=O)NNC(=S)NC(=O)c2ccco2)cc1 | 6 | 0 | 0 | 15 | 20* | 24* | 0
CN1C(=O)c2cc(NC(=O)Nc3ccccc3)ccc2OC[C@H]2O[C@@H](CC(=O)N[C@H]3CCN(Cc4ccccc4)C3)CC[C@@H]21 | -1 | 0 | · | 6 | -26 | · | ·
CCn1c(-c2csc(C(C)C)c2)n[nH]c1=S | 2 | -2 | -7 | 3 | 22* | 29* | 2 | 535nm interf DR=>122
CCC(CC)COC(=O)C1=C(C)NC(=O)NC1c1ccc(N(C)C)cc1 (centres undefined) | -4 | -1 | -13 | -4 | 24* | 23* | -7
c1csc(CNc2ncnc3ccc(-c4ccc5c(c4)OCO5)cc23)n1 | -48 | · | · | -114 | 0 | · | ·
O=C1CCC(OCc2ccccc2)CCN1CC[C@@H](Sc1ccccc1)c1ccccc1 (some centres undefined) | 5 | 0 | -6 | -11 | -19 | · | ·
CCN(CC)c1ccc(C=Nc2ccccc2C)c(O)c1 | -2 | -11 | -1 | 1 | 20* | 10 | -3
CCN(CC)C(=O)CC[C@@H]1CC[C@]2(CCCN(C(=O)C3CCCCC3)C2)O1 | 3 | 0 | · | 3 | 2 | · | ·
CCO[C@H]1OC(C(=O)Nc2ccccc2)=C[C@@H](c2coc3ccccc3c2=O)[C@@H]1CCCO | 2 | 1 | 8 | 6 | -14 | · | ·
COc1cc(C(=O)Nc2cccc(-c3nc4cc(C)ccc4o3)c2)cc(OC)c1OC | -1 | 1 | -9 | -3 | 19* | -17 | -24
CC(C)(CO)CNc1ccn2nccc2n1 | -14 | 1 | 14 | -41 | 22* | 0 | -2
Cc1cc(C(=O)Nc2nc(-c3ccccn3)cs2)ccc1[N+](=O)[O-] | -1 | 0 | 2 | -1 | 26* | 28* | -2 | 535nm interf DR=>122
CCCCNCc1nc2ccccc2c(=O)[nH]1 | -9 | -1 | 4 | 2 | 27* | 15 | -2
C=CCn1c(Cc2cccs2)nnc1SCC(=O)Nc1ccc(OCc2ccccc2)cc1 | 8 | 0 | · | 13 | -32 | · | ·
SMILES | ADAM17 inh | KLK7 zymogen act | CendR NRP1 mod | ADAM10 inh | HGIII-sPLA2 inh | sPLA2 confirm | 535nm interf | others
COc1cccc(/C=N/NC(=O)C(=O)N2CCCCCC2)c1OC | -1 | 1 | -1 | 4 | 5 | · | ·
Cc1cccc(-c2cccc3c4c([nH]c23)[C@@H]2C[C@H](N(C)C(=O)c3ccco3)[C@H]([C@H](C)O)C(=O)N2CC4)c1 | -11 | 2 | · | -31 | -42 | · | ·
NC(=S)N/N=C1\CC(c2ccc3c(c2)OCCO3)Oc2ccc(F)cc21 (centres undefined) | -3 | 0 | 3 | 2 | 21* | 10 | -2
COc1ccccc1Cn1[nH]nnc1=S | -1 | 1 | -13 | -1 | 22* | 13 | -2
CCC(NC(=O)c1cccc2c1C(=O)N(Cc1cccnc1)C2)c1ccccc1 (centres undefined) | 1 | 0 | · | 3 | 7 | · | ·
CCOc1ccc2nc(Cl)c(C3CC(c4ccco4)=NN3S(=O)(=O)c3ccccc3)cc2c1 (centres undefined) | -7 | -1 | -42 | -16 | 29* | 2 | -13
CCN(CC)C(=O)CC[C@@H]1CC[C@]2(CCCN(C(=O)C(C)(C)C)C2)O1 | -1 | 0 | · | 2 | 1 | · | ·
CN1/C(=C\C(=S)Nc2ccccc2)C(C)(C)c2ccccc21 | 2 | 2 | -27 | -5 | 14 | · | ·
COc1ccc(CNS(=O)(=O)c2cc(-c3cc(C)no3)ccc2OC)cc1OC | -2 | 0 | 6 | 0 | -3 | · | ·
O=C(CSCc1ccccc1Cl)NNC(=S)Nc1ccccc1 | 1 | 0 | -25 | 1 | 41* | 42* | 2 | 535nm interf DR=>122
O=S(=O)(c1ccc(F)cc1)n1c(CN2CCOCC2)nc2ccccc21 | 0 | 0 | · | -9 | 1 | · | ·
COC(=O)[C@]12C[C@H](CC(=O)NCCCN3CCCC3=O)C(=O)N(CCc3ccc(OC)c(OC)c3)C1=C[C@H](C(C)C)O[C@@H]2C1CC1 | -4 | 0 | · | -6 | -2 | · | ·
O=c1cc(-c2ccccc2)[nH]n1-c1nc2ccccc2[nH]1 | -66 | 3 | 2 | -213 | 19* | 14 | -1
CCOC(=O)c1ccc(S(=O)(=O)Nc2cc(C(C)(C)C)no2)cc1 | -3 | 0 | -14 | -4 | -20 | · | ·
S=C(Nc1ccccc1)N1CCCN1c1ccccc1 | -5 | 0 | -2 | -4 | 20* | 4 | -8
CN(CCO)c1cccc2c1S(=O)(=O)N(Cc1cn(Cc3ccc(F)cc3)nn1)Cc1ccccc1O2 | 0 | 0 | · | 3 | -3 | · | ·
C#CCn1c2ccccc2c(=O)n1C(C)CBr (centres undefined) | -44 | 1 | 12 | -189 | 2 | · | ·
C#CCNC(=O)C[C@H]1C[C@@]2(C(=O)OC)C(=C[C@H](C3CCCC3)O[C@@H]2C)N(CCCCCCCC)C1=O | 6 | 0 | · | -1 | 6 | · | ·
